Experimental data published in ChEMBL document CHEMBL3988442, “University of Dundee, Small-Polar-MMV Screening Library” (2021).
Screen size: about 48,000 compounds; about 13,000 (27%) showed an effect of 50% or more. This is one part of the list.

tested on: Wolbachia pipientis; assay: Anti-Wolbachia Cell-Based Screen; type: functional; set-up: scale not given: in the data most compounds retested in dose-response had high values; details: 5 µM

Row | Compound | Percent Effect
1 | N#CCc1ccc(OCC(=O)NS(=O)(=O)c2ccc(Cl)s2)cc1 | -0.9374%
2 | COC(=O)c1cccc(C(=O)N2CCN(c3ccc(Cl)cc3)CC2)n1 | 100.8%
3 | CC(c1cccc(-c2ncc(C#N)c(N)n2)c1)N(C)C (stereo not drawn) | 111.9%
4 | O=C(NCCN1CCc2ccccc21)c1cc(-c2ccc(O)cc2)n[nH]1 | -2.452%
5 | Cc1nnc(C(C)N2CCN(Cc3ccc(C#N)cc3)CC2)o1 (stereo not drawn) | 2.063%
6 | COCCOCC(=O)N1CCC(c2ccccc2F)C1 (stereo not drawn) | 5.027%
7 | COc1cc(N2CCC3(CC2)CC(N2CCOCC2)CO3)ncn1 (stereo not drawn) | -10.74%
8 | CC(=O)N1CCCn2nc(CNc3cc(C)ncn3)cc2C1 | 18.58%
9 | Cn1ccc(C(=O)NC2CCC23CCN(C(=O)c2cnccn2)CC3)c1 (stereo not drawn) | 13.19%
10 | CCOCCCNC(=O)c1cc(Br)c2c(c1)OCCO2 | -17.45%
11 | Cc1cccc(C(=O)N2CCCN(Cc3cnn(C)c3)CC2)n1 | -11.33%
12 | CN(C)Cc1ccc(C2CCCCN2C(=O)c2ncccc2O)cc1 (stereo not drawn) | 1.796%
13 | CC(=O)NCc1nnc2n1CCN(c1ncnc3c1CCC3)CC2 | -4.362%
14 | CNS(=O)(=O)c1ccc(CNC(=O)c2cccc(C)n2)cc1 | 84.72%
15 | Cc1nc(COc2ccc(S(=O)(=O)N(C)C)cc2)sc1C | 104.7%
16 | CCNc1ccnc(N2Cc3cnc(CC(C)C)nc3C2)n1 | 8.628%
17 | CC(C)(O)CCc1cccc(C(=O)NCc2cnn3cccnc23)c1 | 6.543%
18 | Cc1ccc(F)c2c1CCCN2C(=O)c1cn(CC(=O)N(C)C)nn1 | 122.6%
19 | CC1CN(Cc2cccc(CN)c2)CCO1 (stereo not drawn) | -7.811%
20 | Clc1cccc(CNC2CCN(CCc3ccncc3)CC2)c1 | -6.723%
21 | Cc1cc(N(Cc2cccs2)C2CC2)n2nc(C(F)(F)F)nc2n1 | 103%
22 | COCCCN1CCC(NC2CSCCc3ccccc32)CC1 (stereo not drawn) | 3.161%

Row | Compound | Percent Effect
23 | COCCNC(=O)NCCc1ccn(-c2ccccc2)n1 | 4.023%
24 | CCCNC(=O)c1nc2c(o1)CN(c1ncccn1)C2 | -1.924%
25 | CCNC(=O)C(C)NC(=O)Nc1ccccc1SC(F)(F)F (stereo not drawn) | -8.555%
26 | CCc1cnc(NCC(CC)N2CCOCC2)nc1 (stereo not drawn) | 14.29%
27 | Cc1nn(CC(=O)N2CCC(Nc3cccnn3)CC2)c(C)c1Cl | -11.96%
28 | Cc1cccnc1CN1CCCCC1c1ccn2ccnc2n1 (stereo not drawn) | 107.3%
29 | CCC(NS(C)(=O)=O)c1ccccc1OC (stereo not drawn) | -5.645%
30 | CC(C)c1ccn(C2(C(=O)O)CCN(c3ccncc3F)CC2)n1 | -3.994%
31 | Cc1occc1C(=O)NCC(=O)NCCOc1cccc(Cl)c1 | 23.6%
32 | CCc1nccn1C1CCCN(C(=O)c2ccc3nnc(C)n3c2)C1 (stereo not drawn) | 92.62%
33 | Cc1nc[nH]c1C(=O)N1CCC2(CC1)CN(CCN(C)C)C(=O)O2 | 0.5324%
34 | CCNC(=O)NC1CN(CC(=O)NCc2ccccc2C)C[C@@H]1OC (stereo partly drawn) | -0.1158%
35 | CCN(Cc1ccccc1)C(=O)CN1CCCC(Cn2cncn2)C1 (stereo not drawn) | 3.711%
36 | CCC(C)N(Cc1cccnc1)Cc1cc2c(cc1OC)OCO2 (stereo not drawn) | 6.738%
37 | COCCN(Cc1ccc(C)o1)C(=O)Nc1nnc2ccccn12 | -21.85%
38 | Cc1ccc(-c2nc(CNS(=O)(=O)N(C)C)[nH]c2-c2ccccn2)cc1 | 19.45%
39 | O=C(O)C(c1ccc2c(c1)OCCO2)N1CCSCC1 (stereo not drawn) | 3.219%
40 | Cc1noc(C)c1CN1CC[C@H]2OCC[C@@H](C(=O)N3CCCO3)[C@H]2C1 | -12.4%
41 | CCCNC(=O)c1ncn2c1CN(CC(C)C)S(=O)(=O)c1ccccc1-2 | 51.12%
42 | CCc1ncc(C(=O)N(C)CC2Cc3ccccc3O2)cn1 (stereo not drawn) | -1.94%
43 | Cc1noc(C)c1CN1CCOCC12CCN(c1ncccn1)CC2.O=C(O)C(F)(F)F | 113.5%
44 | COc1cccc(-c2cc(NCCN(C)C)nc3[nH]ccc23)n1 | -69.14%

Row | Compound | Percent Effect
45 | O=C(O)C(F)(F)F.O=S(=O)(C1CC1)N1CC[C@@H]2[C@@H]1CCN2Cc1cccs1 | 10.91%
46 | O=S1(=O)c2cnccc2OC(COc2ccccc2)CN1CC1CC1 (stereo not drawn) | 96.1%
47 | CC(NC(=O)C1=NN(C)C(=O)CC1)c1ccc(F)cc1F (stereo not drawn) | -12.15%
48 | CN(C)c1cccc(C(=O)NCC2(O)CCOCC2)c1 | -18.41%
49 | CN1CC(C(=O)NC(C)(C)C)CC1=O (stereo not drawn) | 0.8346%
50 | COCC(=O)NCc1ccc(-c2ccccc2C(=O)O)cn1 | 123.3614%
51 | CC(C)Oc1ncnc2c1CCN(Cc1ccco1)CC2.O=C(O)C(F)(F)F | 2.851%
52 | CCN1CCC(NC(=O)CN2CCCC2Cn2cccn2)CC1 (stereo not drawn) | 18.69%
53 | Cn1cc(CN(Cc2ccccn2)Cc2ccccc2Cl)cn1 | 107.7%
54 | CCOc1cccc(C(=O)Nc2ccncc2)c1 | 88.42%
55 | Cc1cnc(N2CCOC(C(=O)NCc3ccccc3)C2)s1 (stereo not drawn) | 138.3%
56 | CCCNC(=O)c1cc2c([nH]c1=O)CC(c1cccs1)CC2=O (stereo not drawn) | 1.208%
57 | CCN(C(=O)NCc1ccc(C)cc1OC)C(C)c1cccnc1 (stereo not drawn) | 2.223%
58 | CC(=O)N1CCC(C(=O)NCCN2CCC(C)CC2)CC1 | -2.341%
59 | CC(C)C(=O)N1CCC(c2nc3ccccn3c2NC(C)(C)C)CC1 | 120.3%
60 | Cc1ccn2ncc(C(=O)N3CCCC(c4noc(C)n4)C3)c2n1 (stereo not drawn) | 1.825%
61 | CC(=O)N1Cc2ccccc2C[C@H]1C(=O)N(C)Cc1ccccn1 | -7.664%
62 | O=C(O)C(F)(F)F.O=S(=O)(C1CC1)N1C[C@@H]2CN(Cc3cccs3)CCO[C@@H]2C1 | 9.308%
63 | Cn1ccnc1CN1CCN(CC(O)c2ccc(F)c(F)c2)CC1 (stereo not drawn) | -1.464%
64 | Cn1ccnc1CN1CCC(c2ccnc(-c3cccc(O)c3)c2)C1 (stereo not drawn) | 8.376%
65 | Oc1nnc(-c2ccccc2)c2sc(N3CCCCC3)nc12 | -2.363%
66 | CN(C)CC1(O)CCN(S(=O)(=O)c2ccc(Cl)cc2)C1 (stereo not drawn) | 106.4%

Row | Compound | Percent Effect
67 | CCCc1cc(C(=O)N2Cc3cnc(C(C)(C)C)nc3C2)ccn1 | -16.23%
68 | Cc1ccsc1CNC(=O)CSc1nnc[nH]1 | -7.3%
69 | Cc1cc(C(=O)N2CCN(C(=O)CCC3CCCCC3)CC2)n(C)n1 | -12.7%
70 | CNc1nc(C(=O)N2CCN(c3ccc(Cl)c(Cl)c3)CC2)cs1 | 91.42%
71 | COc1ccc(CN2CCCC2)cc1Oc1cccc(C#N)n1 | 4.454%
72 | Cc1ccc(C(=O)N2C[C@@H]3[C@@H](C2)OCC(=O)N3Cc2cccnc2)o1.O=C(O)C(F)(F)F | -3.343%
73 | COc1cccc(NC(=O)N(CCO)C2CCc3ccccc32)c1 (stereo not drawn) | -4.61%
74 | O=C(NCc1cnc2n1CCN(Cc1ccsc1)CC2)C1CCC1.O=C(O)C(F)(F)F | -9.045%
75 | CCc1cnc(C)nc1N1CCN(Cc2ccc(-c3cc[nH]n3)o2)CC1 | -14.59%
76 | CCOc1ccccc1Nc1nc2c(C)nn(C)c2c(=O)n1C | -3.425%
77 | CS(=O)(=O)Cc1ccc(CNC(=O)c2cccnc2O)cc1 | 12.39%
78 | COCCNC(=O)Nc1ccn(-c2cccc(C(F)(F)F)c2)n1 | 3.521%
79 | CC1=C(C(=O)N(C)Cc2n[nH]c3c2CCCCC3)C(C)NC(=O)N1 (stereo not drawn) | 97.58%
80 | O[C@@H]1C[C@@H](c2nc(Cc3ccccc3)no2)N(Cc2ccc(F)cc2)C1 | 5.892%
81 | O=C(NCc1ccco1)[C@H]1C[C@@H]2CCN(c3ncccn3)C[C@H]2O1.O=C(O)C(F)(F)F | 105.1%
82 | CC1CCN(C(=O)C2CCCN(C(=O)Nc3ccccn3)C2)CC1 (stereo not drawn) | -1.039%
83 | COc1cccc(CN2CCOC(Cn3nc(C)cc3C)C2)c1 (stereo not drawn) | -2.903%
84 | Cn1nnnc1SCCNC(=O)C1CCN(C(=O)C2CCC2)CC1 | 1.92%
85 | Cn1cnc(-c2nc(C(=O)NCCN3CCOCC3)c3ccccn23)c1 | -34.35%
86 | CC(C)N1CCC2(CCCN(Cc3ccc(F)cc3)C2=O)C1 (stereo not drawn) | -24.02%
87 | Cc1nn(C)c(C)c1C1CCCN1C(=O)CCCc1ccccn1 (stereo not drawn) | 91.34%
88 | Cn1cc(C(NCCc2ccccn2)c2cccc(F)c2)cn1 (stereo not drawn) | -5.902%

Row | Compound | Percent Effect
89 | O=C(NCC1CC1)Nc1cnc2cc(Cl)ccc2c1O | -14.95%
90 | Cn1cc(CN2CC[C@H]3O[C@H](C(=O)Nc4cnccn4)CC[C@H]32)cn1.O=C(O)C(F)(F)F | 123.6%
91 | CCNC(=O)CN(CC)Cc1nc2c(F)cccc2n1CC | -0.387%
92 | Cc1c(C(C)NC(=O)Nc2ccc(F)c(F)c2)cnn1C (stereo not drawn) | 0.41%
93 | CCOCC1CN(S(=O)(=O)N(C)C)Cc2cnn(CC3CC3)c21.O=C(O)C(F)(F)F (stereo not drawn) | -12.89%
94 | CCN(Cc1cnn(C)c1)S(=O)(=O)c1ccc(NC(C)=O)cc1 | -1.303%
95 | Cc1ccc(CN2CC[C@H]3CO[C@H](CN4CCCC4)[C@H]3C2)o1.O=C(O)C(F)(F)F.O=C(O)C(F)(F)F | -21.11%
96 | CCCN(C)S(=O)(=O)NC(=O)c1ccc(CC)o1 | 14.97%
97 | Cn1c(C2CC2)nc2cc(NC(=O)C3CCOC3)ccc21 (stereo not drawn) | -8.416%
98 | Cc1cnc(N2CCCOC(CN3CCCCC3)C2)nc1 (stereo not drawn) | -5.032%
99 | Cn1ccnc1CN(CCO)C(=O)c1nc2ccccc2s1 | -11.45%
100 | O=C(C1CC1)N1C[C@@H](F)[C@@H](OCc2nc3ccccc3o2)C1 | -16.99%
101 | Cc1ccc(CNC(=O)NCc2ccco2)s1 | 117.2%
102 | Cc1noc(C)c1CN(Cc1cccs1)C1CCS(=O)(=O)C1 (stereo not drawn) | 104.9%
103 | O=C(NC1CC1)c1nc2c(s1)CCCN2c1ccccc1 | 3.118%
104 | Cc1cnn(CCC(=O)N2CCOC(c3nc(C(C)(C)C)n[nH]3)C2)c1 (stereo not drawn) | 0.508%
105 | CC(=O)N(Cc1noc(C)n1)C1CCN(Cc2ncc(C(C)C)o2)C1 (stereo not drawn) | 142.1%
106 | NC(=O)c1ccc(N2CCCCC2)c(NC(=O)c2ccc(Br)cc2)c1 | 7.886%
107 | COCCCn1cnnc1CNC(=O)c1[nH]c2c(C)cc(C)cc2c1C | 0.2132%
108 | O=C(Nc1cccs1)N1CC(c2nc(C3CC3)no2)C1 | 10.74%
